Screens deposited in PubChem by several laboratories.
CYP2C9 activ – human CYP2C9 activators, primary screen, biochemical, luminescence | Cytochrome P450 2C9 (Homo sapiens), P11712 | recombinant CYP2C9, luciferin-H conversion; hits give high values; factor 1 = untreated enzyme, 0 = blocked | activation factor at 5 µM | 96,000 compounds, 1.4% hits | AID 1024, 2008;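 active = activation factor of 2 or more for CYP2C9 at a 5 µM dose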
CYP2C19 inh – blockers of cytochrome P450 2C19 activity – biochemical, luminescence, ADME assay, primary screen; P33261; CYP2C19 Supersomes, luciferin-H EGE luminescence, 30 min; inhibition, % at 5 µM; 96,000 compounds, 21% hits;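 active = CYP2C19 inhibition above a set limit at 5 µM in the primary screen, cut at about 50% in these data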
Target sequence (P33261 whole entry, looked up): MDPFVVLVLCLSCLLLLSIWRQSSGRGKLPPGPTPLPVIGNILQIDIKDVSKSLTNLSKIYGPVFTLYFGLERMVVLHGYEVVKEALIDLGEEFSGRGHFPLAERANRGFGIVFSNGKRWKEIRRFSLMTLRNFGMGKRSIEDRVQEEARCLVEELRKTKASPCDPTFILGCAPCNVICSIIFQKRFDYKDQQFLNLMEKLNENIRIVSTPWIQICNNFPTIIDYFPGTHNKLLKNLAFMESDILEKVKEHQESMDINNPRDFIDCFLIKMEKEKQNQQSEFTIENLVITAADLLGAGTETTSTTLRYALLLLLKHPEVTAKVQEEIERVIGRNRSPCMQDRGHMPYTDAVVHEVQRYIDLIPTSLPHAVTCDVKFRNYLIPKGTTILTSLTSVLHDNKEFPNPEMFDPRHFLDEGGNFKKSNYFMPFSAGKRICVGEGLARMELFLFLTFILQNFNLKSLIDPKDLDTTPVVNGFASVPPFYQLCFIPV
Cav32 inh – Cav3.2 calcium influx blockers – cell-based, Fluo-4 calcium fluorescence, FDSS, MLSMR library, primary screen; Voltage-dependent T-type calcium channel subunit alpha-1H (Homo sapiens), O95180; Cav3.2-expressing cells; hits give low values; B-score at 10 µM; 100,000 compounds, 4% hits;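 active = single-dose well whose peak fluorescence ratio is a statistical outlier from its plate by either plate-standardised score or position-corrected B-score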
CYP2C19 act – human CYP2C19 activators, primary screen, biochemical, luminescence; Cytochrome P450 2C19 (Homo sapiens), P33261; recombinant CYP2C19, luciferin-H EGE luminescence; hits give high values; 0 = fully inhibited enzyme, 1 = untreated enzyme; activation factor at 5 µM; 96,000 tested, under 10 active; AID 1025, 2008;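 active = activation factor of at least 2 at 5 µM in the primary screen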
CYP2C9 inhib – blockers of cytochrome P450 2C9 activity – biochemical, luminescence, ADME assay, primary screen | P11712 | CYP2C9 Supersomes, luciferin-H conversion | inhibition, % at 5 µM | 96,000 compounds, 20% hits;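 active = blocking of liver enzyme CYP2C9 beyond about 50% at 5 µM, limit read from the data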
Each line names hits and unclear results; the compound was inactive in the other large screens. An excerpt weighted towards active compounds, which were near 27% of everything screened.

Cc1cc(C)nc(SCCc2ccncc2)n1	CYP2C19 inh 73
O=C(NCc1cccc(Cl)c1)c1ccco1	CYP2C19 inh 57
CCOC(=O)CN1C(=O)C(=O)c2cccc(C)c21	none
CN(c1ccccc1)c1nc(-n2ccnc2)nc(-n2ccnc2)n1	CYP2C19 inh 79
Cc1sc(NC(=O)c2oc3ccccc3c2C)c(C#N)c1C	none
O=C(NC1CCCC1)C1CCCN1C(=O)Nc1ccc(Cl)cc1 (stereo not drawn)	none
CCOC(=O)c1c(C)sc2c1N(C(=O)CN(CC)CC)c1cc(Cl)ccc1S2	CYP2C19 inh 70, CYP2C9 inhib 70 (no result: Cav32 inh)
C[N+](C)(C)C[C@H](O)CC(=O)O	none (no result: CYP2C9 activ, CYP2C19 inh, CYP2C19 act, CYP2C9 inhib)
Cc1cc(C)c(S(=O)(=O)N2CCC(C(=O)NCc3ccco3)CC2)c(C)c1	CYP2C9 activ 2.8
Cc1cccc(-n2ncc3c(N4CC(C)CC(C)C4)ncnc32)c1 (stereo not drawn)	CYP2C9 inhib 81 (no result: Cav32 inh)
Cc1ccc(-c2csc3ncnc(OCC(=O)NC(=O)NCc4ccco4)c23)cc1	CYP2C19 inh 50
O=P(OC1CCCCC1)(OC1CCCCC1)C(O)c1ccccc1 (stereo not drawn)	CYP2C19 inh 65, CYP2C9 inhib 55
COc1ccccc1C1(CC(=O)N2CCCCC2)CCOC(C(C)C)C1 (stereo not drawn)	CYP2C19 inh 50 (no result: Cav32 inh)
O=C(Nc1ccncc1)c1ccc(F)cc1	CYP2C19 inh 88, CYP2C9 inhib 61
CCOc1ccccc1C(=O)N1CCN(C(c2ccccc2)c2ccccc2)CC1	Cav32 inh -4.71
COc1ccc(C)cc1NC(=O)C(CCS(C)(=O)=O)NC(C)=O (stereo not drawn)	none
Cc1ccc(CNC(=O)C2CCCCC2C(=O)O)cc1 (stereo not drawn)	none
COc1cc2c(cc1OC)CN(C(=O)CCCOc1ccc(Cl)cc1Cl)CC2	CYP2C9 inhib 57
CC(=O)Nc1ccc(-c2nnc(SCC(=O)Nc3ccc4c(c3)oc3ccccc34)n2C)cc1	CYP2C9 inhib 69
O=C(NCC1CCCO1)c1onc(CSc2cccc(Cl)c2)c1C(=O)O (stereo not drawn)	CYP2C9 inhib 55
COc1cc(/C=N/n2c(SC)nnc(C(C)(C)C)c2=O)ccc1O	none
CCn1c(SCC(=O)NCc2ccccc2)nc2ccccc2c1=O	none
CCCc1ccc(-c2cc(C(=O)N/N=C/c3ccc([N+](=O)[O-])o3)c3ccccc3n2)cc1	CYP2C19 inh 51, CYP2C9 inhib 96 (no result: Cav32 inh)
N#CC1=C(SCC(=O)Nc2ccccc2)NC(=O)CC1c1ccco1 (stereo not drawn)	none (no result: CYP2C9 activ, CYP2C19 inh, CYP2C19 act, CYP2C9 inhib)
O=C(O)C1CCCN1S(=O)(=O)c1cc(Cl)ccc1Cl (stereo not drawn)	CYP2C9 activ 2.2
C=CCn1c(SCC(=O)Nc2sccc2C(N)=O)nc2sc(CC)cc2c1=O	CYP2C9 inhib 66
Cn1c(CCNC(=O)c2cccs2)nnc1SCC(=O)N1CCN(c2ccccc2)CC1	none
O=C(O)c1ccc(-n2c(-c3ccc(Br)cc3)n[nH]c2=S)cc1	none
Cc1ccccc1Cn1cnc2c(NS(C)(=O)=O)c(C)c(C)cc21	none
COC(=O)COC(=O)c1ccc(Oc2nc(OC)nc(N(C)C)n2)cc1	none
NC(=O)C1CCCN(S(=O)(=O)c2ccc(Br)cc2)C1 (stereo not drawn)	CYP2C19 inh 59 (no result: Cav32 inh)
CCOC(=O)c1cnc(SCC(=O)Nc2cc(OC)cc(OC)c2)nc1N	none
O=C(NCc1cccnc1)c1cccc(S(=O)(=O)N2CCCCC2)c1	CYP2C19 inh 64.9
CCOC(Cn1c(-c2ccc(OC)cc2)nc2ccccc21)OCC	CYP2C9 inhib 86
S=c1[nH]nc(C2CCCCC2)n1/N=C/c1cccs1	none (no result: Cav32 inh)
